An excerpt weighted towards active compounds, which were near 11% of everything screened.
G9a block – blocks human histone lysine methyltransferase G9a | Q96KQ7 | G9a H3K9 monomethylation, AlphaScreen, 2 h | Potency, µM (series often up to 102 µM), without a hit: top-dose activity, negative = inhibition, actives largely listed as inhibitors | 350,000 tested, 8.8% active; further: potency means the concentration at half of the fitted maximal effect; on the % scale 0 is the no-effect control and ±100 the full control effect; nearly all actives have a fitted effect of over 75% in size
Target sequence (Q96KQ7 913-1193 limits assumed): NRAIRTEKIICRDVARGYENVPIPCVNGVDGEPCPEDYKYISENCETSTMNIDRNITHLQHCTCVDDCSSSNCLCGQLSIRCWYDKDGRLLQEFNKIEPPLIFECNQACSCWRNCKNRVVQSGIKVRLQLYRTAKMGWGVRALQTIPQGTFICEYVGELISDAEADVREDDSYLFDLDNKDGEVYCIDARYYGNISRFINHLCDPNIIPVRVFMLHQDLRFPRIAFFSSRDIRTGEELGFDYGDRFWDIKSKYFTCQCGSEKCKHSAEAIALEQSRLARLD
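Chemiluminescent proximity detection of H3K9 monomethylation, read after 10 min bead incubation in the dark. Reaction: 20 nM G9a, 500 nM biotin-H3K9 peptide, 20 uM SAM cofactor, 2 h, room temperature, following 15 min enzyme-compound preincubation.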
JMJD2A Tudor inh – blocks the human JMJD2A Tudor domain. Potency, µM (highest dose often 114 µM), for inactives: at the highest dose activity change, negative = inhibition, usual class: inhibitors. AID 504339. 390,000 tested, 4.4% active. AlphaScreen JMJD2A-Tudor / H3K4me3 peptide binding; further: potency means the concentration at half of the fitted maximal effect; on the % scale 0 is the no-effect control and ±100 the full control effect; nearly all actives have a fitted effect of over 50% in size
L3MBTL1 inh – L3MBTL1 (human) inhibition. Q9Y468. AlphaScreen L3MBTL1–H3K9me1 peptide binding. Potency, µM (doses to about 57.1 µM), for the others: top-dose activity, negative = inhibition, actives largely listed as inhibitors. 230,000 tested, 0.66% active; further: potency means the concentration at half of the fitted maximal effect; on the % scale 0 is the no-effect control and ±100 the full control effect; nearly all actives have a fitted effect of over 60% in size
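L3MBTL1 (50 nM) pre-complexed 30 min with biotinylated H3(1-15)K9me1 peptide (75 nM), then compounds added for 30 min at room temperature; AlphaScreen streptavidin donor/nickel chelate acceptor beads (10 ug/mL final) read after 30 min dark incubation.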
PI5P4K alpha inh – inhibitors of human PI5P4K alpha; P48426; PI5P4Kalpha enzyme, ADP-Glo luminescence, 60 min; active compounds read low; max response, %; 330,000 tested, 1.2% active; AID 652105; active means max response of -50% or lower; inconclusive means between -30% and -50%; inactive means -30% or higher; further: value at the top dose of about 77 µM; on the % scale 0 is the no-effect control and ±100 the full control effect
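ADP-Glo luminescence end-point after a 60 min room-temperature kinase reaction. PI5P4Kalpha and substrate in HEPES pH 7.4 buffer with EGTA, 0.1% CHAPS and 5% DMSO; ATP at 5 microM final.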
HP1b binding inh – inhibitors of HP1-beta chromodomain binding to methylated histone tails. 390,000 tested, 0.56% active. P83916. AlphaScreen HP1-beta / biotin-H3K9me3 peptide binding. AID 540317. Potency, µM (titrated, usually from 114 µM), without a hit: at the highest dose activity change, negative = inhibition, actives largely listed as inhibitors; further: potency means the concentration at half of the fitted maximal effect; nearly all actives have a fitted effect of over 70% in size
Target sequence (P83916 whole entry, looked up): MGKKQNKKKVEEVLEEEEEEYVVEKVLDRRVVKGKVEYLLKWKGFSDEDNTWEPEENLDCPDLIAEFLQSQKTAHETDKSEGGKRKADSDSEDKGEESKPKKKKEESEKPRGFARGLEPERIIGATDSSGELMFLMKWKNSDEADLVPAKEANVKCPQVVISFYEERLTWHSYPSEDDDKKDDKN
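HP1-beta protein (50 nM final) preincubated 30 min at room temperature with biotinylated H3(1-18)K9me3 peptide (50 nM) in PBS pH 7.4, 0.01% Tween-20, then compound added for 30 min. AlphaScreen streptavidin donor/nickel chelate acceptor beads (10 ug/mL final), 30 min dark, luminescence read.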
BAZ2B inh – inhibitors of human BAZ2B bromodomain. AID 504333. Q9UIF8. Potency, µM (top dose mostly 114 µM), without a hit: at the top dose activity change, negative = inhibition, most hits filed as inhibitors. 360,000 tested, 4.4% active. AlphaScreen BAZ2B-H3K14Ac peptide displacement; further: potency means the concentration at half of the fitted maximal effect; on the % scale 0 is the no-effect control and ±100 the full control effect; nearly all actives have a fitted effect of over 60% in size
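AlphaScreen displacement of biotin-H3(5-23)K14Ac peptide (50 nM final) from BAZ2B (50 nM final) in PBS pH 7.4, 0.01% Tween-20; complex preformed 30 min RT, then compounds (top 110 uM) 30 min RT, beads 20 min dark.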
Starred values were filed as active, the others as inactive; ? = inconclusive; / = no result given; [ ] = remark or other dose. Unless noted, the call rests on the fitted dose curve; in most records, active means well fitted inhibition curve with a large enough effect; inconclusive means small, poorly fitted or top-dose-only effect; inactive means no such curve, though single readings can be large or run the other way.

SMILES | G9a block | JMJD2A Tudor inh | L3MBTL1 inh | PI5P4K alpha inh | HP1b binding inh | BAZ2B inh
COc1cc(/C=C2\SC(N)=NC2=O)cc(Br)c1O | -8%[0.501 µM] | -26% | 2%[2.29 µM] | -71* | 2% | ?
COc1cc(C)c(NC(=S)Nc2cccc(Cl)c2)cc1OC | 89µM* | -23% | -4% | -12 | ? | -1%
O=C(OCC#CCSc1nnc(-c2cccc3ccccc23)o1)c1ccccc1 | / | 51% | / | / | / | /
Cc1onc(-c2ccccc2)c1C(=O)NCc1ccco1 | 50µM* | -11% | 7% | -18 | 22% | 8%
COc1ccccc1N1CCN(C(=O)c2ccc3[nH]c(C)c(C)c3c2)CC1 | 40µM* | ? | / | -4 | -23%[57 µM] | ?
Nc1nc(SCc2ccc(Cl)cc2)ns1 | 19% | 11% | 6% | 3 | 30% | 11%
CCOc1ccccc1-c1n[nH]c(=S)o1 | 1.8µM* | 40µM* | / | / | 16% | ?
COc1ccc(-c2csc3ncnc(N4CCN(Cc5ccccc5)CC4)c23)cc1 | -17% | -26% | / | -3 | 13% | ?
Cc1ccccc1OCC(=O)OCC(=O)Nc1ccc(Cl)cn1 | -4%[2.33 µM] | -14% | -1% | -2 | 31% | 3%
COCC(=O)NNS(=O)(=O)c1ccccc1[N+](=O)[O-] | 18µM* | -15% | 10% | 2 | 29% | -8%
CC(NC(=O)OC(C)(C)C)C(=O)Oc1cc2oc(=O)cc(-c3ccccc3)c2cc1Cl (stereo unspecified) | -5%[59 µM] | 11% | 14% | -69* | 44% | 6%
C(=N\Nc1nc2ccccc2[nH]1)/c1c[nH]c2ccccc12 | 4%[59 µM] | 45µM* | -15% | 0 | ? | 45µM*
COc1ccc(OC)c(C2=Nn3c(nnc3-c3ccccc3O)SC2)c1 | / | -12% | / | / | / | /
CC(=O)N(C(C)=O)c1nc2nc(C)cc(C)n2n1 | ? | ? | -8% | -16 | -22% | 56µM*
COc1ccc(S(=O)(=O)NCc2nc(-c3ccccc3)no2)cc1 | -39%[59 µM] | -17% | / | / | 9% | 5%
O=C(Nc1ccc(Cl)c(C(F)(F)F)c1)c1cc2nc(-c3ccc4c(c3)OCO4)cc(C(F)(F)F)n2n1 | -2%[59 µM] | -1% | / | / | 39% | -4%
CC(c1ccco1)N(C(=O)c1ccccc1NS(=O)(=O)c1cccc([N+](=O)[O-])c1)c1ccccn1 (stereo unspecified) | 79µM* | -24% | -12% | 1 | 15% | -38%
CC1(C)CC(=O)C(N=Nc2c(Cl)cc(Cl)cc2Cl)=C(O)C1 | 4%[59 µM] | 50µM* | -1% | -3 | -14% | ?
O=c1c(-c2ccc(F)cc2)nc2cnc(Nc3ccccc3)nc2n1Cc1cccs1 | 3%[12.7 µM] | / | / | / | / | /
COC(=O)c1sccc1NC(=S)Nc1ccccc1 | 50µM* | -15% | 9% | 5 | 12% | -6%
COc1ccc(C(C)C)cc1S(=O)(=O)NCc1ccccn1 | 10%[12.7 µM] | 2.2µM* | 0% | / | 10% | -4%
CC(C)c1nc2sc3c(N4CCCCC4)ncnc3c2c2c1CCCC2 | 13%[59 µM] | 12% | / | / | 68% | 1%
CCOc1ccc(NC(=O)c2cc(=O)c3ccc(C)c(C)c3o2)cc1 | -5%[59 µM] | -23% | / | / | 5% | -2%
CCOc1ccccc1NC(=O)Nc1nnc(N2CCCC(C)C2)s1 (stereo unspecified) | 5%[59 µM] | 18% | / | / | 72% | -9%
CCOc1ccc(NC(=O)Cn2cc(C(=O)c3ccc(F)cc3)c(=O)c3cc4c(cc32)OCO4)cc1 | 2%[59 µM] | -13% | / | / | 39% | -10%
O=S(=O)(NN1CCOCC1)c1ccc(Cl)s1 | 1.3µM* | -10% | -1% | 1 | 29% | -2%
